The source of these data is PubChem BioAssay (NCATS).

Records with an inconclusive call do not appear. A call without a number means that no potency is given here. Values without a mark were called inactive. The source made the active and inactive calls. Calls follow the shape of the dose curve; as a rule, active = well fitted cell-killing curve with a large enough effect; inconclusive = small, poorly fitted or top-dose-only effect, or effect the other way; inactive = flat fitted curve, though single readings scatter.
Potency is read from the fitted curve at half-maximal effect.

The assay concerns HeLa. Nature of the assay: Primary qHTS to identify gynecologic anti-cancer compounds using libraries of approved drugs and bioactive compounds (AID 1345084). Also: nearly all actives have a fitted effect of over 55% in size. To be noted: Gynecologic cancer cell panel viability, ATPlite luminescence, 48 h; series mostly up to 57.5 µM. The text has this:
National Center for Advancing Translational Sciences [NCATS] Assay Overview: Chemotherapeutic drug responses vary from cancer to cancer and from patient to patient. These variations could be caused by a number of factors including patient genomic background, tumor mutations, tumor heterogeneity, and aspects of drug treatment. Chemotherapeutic drug resistance is also a common issue and can lead to ineffective treatment and patient death. Here we have profiled the cell killing effects of thousands of compounds to characterize the responses in three gynecological cancers, identify cancer-selective compounds, and understand the diversity of responses to these compounds from pan-cancer suppressors to single cell line selective compounds. In this assay, we screened a 7,914 compound drug library that included approved drug and bioactive compounds in six ovarian, three cervical, and […] placental cancer cell lines using the ATPlite assay for cell viability. […] The cervical cancer cell lines included HeLa, Ca Ski, and C-33 A. The placental cancer cell lines included JEG-3. HEK 293T cells were used as the control cell line to determine the selectivity index. ATPlite is a luminescence based assay reliant on the conversion of a luciferase substrate to light in the presence of ATP. As a cytotoxic compound will suppress growth and decrease the number of cells, the concentration of ATP will decrease, and less light signal will be detected in the well.
Assay Protocol Summary: 1,000 cells in 4 uL of media were dispensed into white, solid bottom 1536-well plates using a Multidrop Combi (Thermo Scientific). The Assay plates were incubated for 16 hours at 37 C with 5% CO2 in assay plates, followed by the addition of 23 nL of DMSO or drug dissolved in DMSO. Each compound was assayed in five concentrations (0.092, 0.46, 2.3, 11.5, and 57.5 uM), using the automated Wako 1536 Pin Tool workstation and incubated at 37 C with 5% CO2 48 hours. 4 uL of ATPlite, the ATP monitoring reagent, was then added to the each well of the assay plates using the Multidrop Combi reagent dispenser followed by incubation for 15 minutes at room temperature. The resulting luminescence was measured using the ViewLux plate reader.
For orientation: In qHTS, concentration-response curves come from the screen itself.
`C[N@@+]1(CC2CC2)CC[C@]23c4c5ccc(O)c4O[C@H]2C(=O)CC[C@@]3(O)[C@H]1C5`: the Potency result was “inactive”. Take `C[C@H]1CN(CC[C@H](O)C2CCCCC2)CC[C@@]1(C)c1cccc(O)c1`: the Potency result is “inactive”. Turning to `C[C@]12CCC(=O)C=C1CC[C@@H]1[C@@H]2[C@@H](O)C[C@]2(C)C(=O)CC[C@@H]12`, the Potency entry was “inactive”. For `O=C(N[C@H]1CN2CCC1CC2)c1cc2cccc(Cl)c2s1`, the Potency entry is “inactive”. `C/C=C(\C)C(O)C(C)/C=C(C)/C=C/C/C(C)=C/Cc1nc(OC)c(OC)c(O[C@@H]2O[C@@H](C)[C@H](O)[C@@H](O)[C@H]2O)c1C` (stereo not given in full): the Potency entry was “inactive”. Turning to `CCCCCn1cc(C(=O)Cc2ccccc2OC)c2ccccc21`, the Potency entry is “inactive”.

For the compound `C1=C(c2cnc[nH]2)c2ccsc2CC1`, the Potency entry is “inactive”.

For the compound `CCC1=CC2CN3CCc4c([nH]c5ccccc45)[C@@](C(=O)OC)(C2)[C@@H]13`, the Potency result was “inactive”. Same read-out and setting: the result for `COC1(C[S@@](=O)c2ccccc2)CCN(CCc2c[nH]c3ccc(F)cc23)CC1` reads “inactive”. `CC(C)(C)[C@]1(O)C[C@@H]2OC(=O)C[C@@]23C(=O)O[C@@H]2OC(=O)[C@@H](O)[C@]213`: the Potency result is “inactive”. Turning to `c1ccc([C@@H]2C[C@H]2NC2CCNCC2)cc1`, the Potency entry was “inactive”. Turning to `C=C(CO)[C@@]12O[C@@H]1[C@@]1(C)C(=CC2=O)CC[C@@H](O)[C@@H]1C`, the Potency result was “inactive”. Regarding `CC(=O)OC[C@]12C[C@H](OC(=O)CC(C)C)C(C)=C[C@H]1O[C@@H]1[C@H](O)[C@@H](OC(C)=O)[C@@]2(C)[C@@]12CO2`, the Potency was 158 nM (active). Regarding `C#CC1(O)CCC2C3CCC4=CC(=O)CCC4=C3C=CC21C` (stereo not given), the Potency was 1120 nM (active).

For the compound `C[C@]12CC[C@H]3[C@@H](CCC4=C/C(=N/OCC(=O)O)CC[C@@]43C)[C@@H]1CC[C@@H]2O`, the Potency result is “inactive”. Same read-out and setting: the result for `CO[C@H]1C[C@H](O[C@H]2CC[C@]3(CO)[C@H]4CC[C@]5(C)[C@@H](C6=CC(=O)OC6)CC[C@]5(O)[C@@H]4CC[C@]3(O)C2)O[C@H](C)[C@H]1O` reads 199 nM (active); that for `COc1ccc2c3c([nH]c2c1)C(C=C(C)C)N1C(=O)C2CCCN2C(=O)C1C3` (stereo not given), “inactive”; that for `CCCCN1[C@@H]2CC[C@H]1CC(OC(c1ccc(F)cc1)c1ccc(F)cc1)C2` (stereo not given in full), “inactive”.

On to `CC(=O)O[C@H]1CN2CCC1CC2`, for which the Potency result is “inactive”. Consider `Cc1[nH]c2ccc(Cl)cc2c1CCN(C)C`, for which the Potency result was “inactive”. For `O=S(=O)(c1ccccc1F)N1CCOc2c(N3CCNCC3)cccc21`, the Potency entry is “inactive”. Regarding `CN1CN(c2ccccc2)C2(CCN(CCCC(=O)c3ccc(F)cc3)CC2)C1=O`, the Potency entry is “inactive”. For the compound `C[C@H]1CC[C@@H]2[C@@H](C)[C@H]3[C@H](C[C@H]4[C@@H]5CC=C6CC(O[C@@H]7O[C@H](CO)[C@@H](O)[C@H](O[C@@H]8O[C@H](CO)[C@@H](O)[C@H](O)[C@H]8O)[C@@H]7O[C@@H]7O[C@@H](C)[C@H](O)[C@@H](O)[C@H]7O)CC[C@]6(C)[C@H]5CC[C@]34C)N2C1` (stereo not given in full), the activity change, negative = cytotoxicity was 8.23% [at 11.6 µM].

On to `CC(=O)C1CCC2C3CCC4C[C@@H](O)CCC4(C)C3CCC12C` (stereo not given in full), for which the Potency entry was “inactive”. In the case of `Oc1ccc2c(c1)C13CCCC[C@H]1[C@@H](C2)N(CC1CCC1)CC3`, the Potency result is “inactive”. As to `Clc1ccc([C@]23CNC[C@H]2C3)cc1Cl`, the Potency result is “inactive”. Turning to `CC[C@H]1C2CC3[C@@H]4N(C)c5ccccc5[C@]45C[C@@H]([C@H]2[C@H]5O)N3[C@@H]1O`, the Potency entry is “inactive”. As for `C[C@@H]1O[C@@H](O[C@H]2CC[C@@]3(C)C(CC[C@@H]4C3CC[C@]3(C)[C@@H](C5=CC(=O)OC5)CC[C@]43O)C2)[C@H](O[C@@H]2O[C@H](CO)[C@@H](O)[C@H](O)[C@H]2O)[C@H](O)[C@H]1O` (stereo not given in full), the Potency was 1260 nM (active). On to `CC1=CC2/C=C(\C)CCC(O)C(O)C(O)CC(=O)C23C(=O)NC(CC(C)C)C3C1C` (stereo not given), for which the Potency entry is “inactive”. On the same count and under the same terms, the result for `C[C@@H](CN1CCC(n2c(=O)[nH]c3cc(Br)ccc32)CC1)NC(=O)[C@@H]1C[C@H]1c1ccccc1` reads “inactive”; that for `Cc1c(Cl)c(OCC(=O)N2CCN(C)CC2)nc2sc(C(=O)NC3CC3)c(N)c12`, “inactive”; that for `CCC1(O)CCC2C3CCC4=CC(=O)CCC4C3CCC21CC` (stereo not given), “inactive”.

For the compound `CNC(=O)c1cc(C#N)cc(C)c1NC(=O)c1cc(Br)nn1-c1ncccc1Cl`, the Potency entry is “inactive”.

Consider `CO[C@H]1C[C@H](O[C@H]2CC[C@]3(C=O)[C@H]4CC[C@]5(C)[C@@H](C6=CC(=O)OC6)CC[C@]5(O)[C@@H]4CC[C@]3(O)C2)O[C@H](C)[C@H]1O`, for which the Potency is 141 nM (active). With `O=C1N[C@@H](Cc2ccccc2)CN2CCCC[C@@H]12`, the Potency result was “inactive”. Same read-out and setting: the result for `CC1=CC(=O)[C@@H](O)[C@]2(C)C3[C@@H](O)[C@@H]4OC(=O)[C@@H]([C@H]4C)[C@]3(C)C(=O)C[C@@H]12` (stereo not given in full) reads “inactive”; that for `COc1ccc2c(c1)c(CCN(C)C)cn2S(=O)(=O)c1ccccc1`, “inactive”.

With `Oc1ccc2c3c1O[C@H]1c4[nH]c5c(N=C=S)cccc5c4C[C@@]4(O)[C@@H](C2)N(CC2CC2)CC[C@]314`, the Potency result was “inactive”.

Consider `CC[C@@H]1C[C@H]2CC[C@H](O2)[C@H](C)C(=O)O[C@@H](C)C[C@@H]2CC[C@@H](O2)[C@@H](C)C(=O)O[C@H](CC)C[C@H]2CC[C@H](O2)[C@H](C)C(=O)O[C@@H](C)C[C@@H]2CC[C@@H](O2)[C@@H](C)C(=O)O1`, for which the Potency was 794 nM (active).

With `OCc1nnc2n1-c1ccc(Cl)cc1C(c1ccccc1Cl)=NC2`, the Potency result was “inactive”.
